High-throughput results as filed in PubChem.
Tau FP inhib – qHTS for Inhibitors of Tau Fibril Formation, Fluorescence Polarization. K18 P301L tau heparin fibrillization, Alexa594 FP, 6 h. AID 1468, 2008. 280,000 tested, 0.39% active. Potency, µM (highest dose often 57.7 µM), inactives show top-dose activity, negative = inhibition, hits mostly inhibitors; also: nearly all actives have a fitted effect of over 55% in size
Target sequence (P10636 561-689 P618L limits assumed): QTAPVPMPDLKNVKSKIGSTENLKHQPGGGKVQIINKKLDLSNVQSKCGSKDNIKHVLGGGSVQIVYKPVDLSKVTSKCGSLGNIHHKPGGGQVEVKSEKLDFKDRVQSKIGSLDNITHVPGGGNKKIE
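Recombinant K18 P301L […], labeled with Alexa 594 at 0.24 uM over 15 uM unlabeled; heparin inducer 20 uM final; 37 C, 6 hr; FP endpoint.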
HPGD block – qHTS Assay for Inhibitors of HPGD (15-Hydroxyprostaglandin Dehydrogenase); purified HPGD, NADH fluorescence kinetic, PGE2 substrate; 150,000 tested, 4.3% active; AID 894, 2007; Potency, µM, for inactives: at the top dose activity change, negative = inhibition, actives largely listed as inhibitors; active = well fitted inhibition curve with a large enough effect, not every such curve was filed as active; inconclusive = small, poorly fitted or top-dose-only effect, or another doubt; inactive = no such curve, though single readings can be large or run the other way
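20 nM HPGD preincubated 15 min at room temperature with compound in 50 mM Tris-HCl pH 8, 0.01% Tween 20. Started with 1 mM NAD+ and 30 uM prostaglandin E2; NADH fluorescence (360/450 nm) read 5 times over 30-s intervals, last minus first.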
Tau fluor counter – Counterscreen qHTS for Inhibitors of Tau Fibril Formation, Fluorescence Polarization | 280,000 tested, 0.93% active | Potency, µM (top dose mostly 57.7 µM), for the others: at the highest dose activity change, negative = decrease | AID 1463, 2008 | tau K18 P301L Alexa594 fluorescence, heparin fibrillization; also: nearly all actives have a fitted effect of over 55% in size
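Human K18 P301L tau (15 uM unlabeled plus 0.24 uM Alexa 594-labeled, final) in 100 mM sodium acetate pH 7 was mixed with compound and 20 uM heparin and incubated 6 hr at 37 C.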
ALDH1A1 inh – qHTS Assay for Inhibitors of Aldehyde Dehydrogenase 1 (ALDH1A1); Purified ALDH1A1, NADH fluorescence, propionaldehyde substrate; Potency, µM (doses to about 75.3 µM), for the others: top-dose activity, negative = inhibition, usual class: inhibitors; 220,000 tested, 7.3% active; AID 1030, 2008; active = well fitted inhibition curve with a large enough effect, not every such curve was filed as active; inconclusive = small, poorly fitted or top-dose-only effect, or another doubt; inactive = no such curve, though single readings can be large or run the other way;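 also: plate controls were no enzyme wells and a reference inhibitor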
Target sequence (P00352 whole entry, looked up): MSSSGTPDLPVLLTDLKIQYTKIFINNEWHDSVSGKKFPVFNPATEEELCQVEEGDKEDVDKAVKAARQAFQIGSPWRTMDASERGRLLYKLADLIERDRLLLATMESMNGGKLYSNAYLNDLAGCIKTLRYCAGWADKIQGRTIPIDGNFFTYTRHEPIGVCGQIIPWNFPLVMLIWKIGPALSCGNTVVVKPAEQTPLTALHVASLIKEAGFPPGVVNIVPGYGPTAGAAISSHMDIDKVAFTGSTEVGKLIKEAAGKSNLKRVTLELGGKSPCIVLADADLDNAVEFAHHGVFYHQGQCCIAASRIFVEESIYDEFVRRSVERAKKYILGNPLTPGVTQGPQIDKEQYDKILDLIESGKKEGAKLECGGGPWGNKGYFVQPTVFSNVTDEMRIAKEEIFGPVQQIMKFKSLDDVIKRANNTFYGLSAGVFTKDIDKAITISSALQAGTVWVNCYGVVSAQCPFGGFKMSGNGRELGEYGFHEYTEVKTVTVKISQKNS
NPSR antagonist – qHTS Assay for Antagonists of the Neuropeptide S Receptor: cAMP Signal Transduction; Q6W5P4; CHO-NPSR cells, cAMP TR-FRET, antagonist mode; Potency, µM (titrated, usually from 38.3 µM), for inactives: top-dose activity change, negative = inhibition, most hits filed as inhibitors; 220,000 tested, 1% active; AID 1461, 2008; also: nearly all actives have a fitted effect of over 50% in size
Tau fibril ThT – qHTS for Inhibitors of Tau Fibril Formation, Thioflavin T Binding | Microtubule-associated protein tau (Homo sapiens), P10636 | recombinant tau K18 P301L (four-repeat tau fragment), heparin-induced fibrillization, ThT fluorescence | Potency, µM (highest dose often 57.4 µM), inactives show at the top dose activity, negative = inhibition, usual class: inhibitors | 270,000 tested, 2.1% active; also: nearly all actives have a fitted effect of over 55% in size
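K18 P301L tau (15 uM + 0.24 uM Alexa 594-tagged), heparin 20 uM, NaOAc pH 7, 6 h 37 C; ThT 30 uM, 1 h RT, ex 450/em 510 nm.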
* hit, by the source's call; ? = inconclusive; nt = no result shown; [ ] = another dose, or the depositor's remark. Compounds with a hit are over-represented: about 9.5% of the library has one in this group of screens. Unless noted, calls follow the shape of the dose curve; as a rule, active = well fitted curve in the direction sought with a large enough effect; inconclusive = small, poorly fitted or top-dose-only effect, or another doubt; inactive = no such curve, though single readings can be large; an effect the other way counts as inactive or inconclusive. Unless noted, % is scaled to controls: 0 for no effect and ±100 for the full control effect; potency is read from the fitted curve at half-maximal effect.

SMILES	Tau FP inhib	HPGD block	Tau fluor counter	ALDH1A1 inh	NPSR antagonist	Tau fibril ThT
CCN(CC)CCCNc1cc(C)nc2cc(-c3cccs3)nn12	9.3%[2.34 µM]	nt	-13.0%	?	4.7%	?
COc1c(OC(C)=O)ccc(/C=N\NC(=O)c2ccc(Br)cc2)c1[N+](=O)[O-]	5.0%	nt	-2.9%[2.34 µM]	-7.9%	11.5%	2.9%
O=C(CCN1CCOCC1)c1ccccc1	4.9%	-23.3%	-12.5%	0.316µM*	-4.3%[46.1 µM]	?
CCCCOc1ccc(N2C(=O)CC(NCc3ccncc3)C2=O)cc1 (stereo not given)	-10.2%	nt	-14.8%	-7.1%	6.0%	-16.9%
COc1ccc(-c2[nH]c(-c3cc(OC)c4c(c3)OCO4)nc2-c2ccccc2)cc1	?	?	12.6µM*[quencher]	?	-57.9%	?
Cc1c(C(=O)N2CCN(C)CC2)oc2c1C(=O)CC(C)(C)C2	8.8%	-11.0%	9.4%	22.4µM*	4.4%[46.1 µM]	0.4%
COc1cc(/C=C(\C#N)c2nc3ccccc3[nH]2)ccc1OCc1ccccc1F	?	nt	-21.2%	nt	nt	4.2%
O=C(/C=C/c1cccs1)c1ccc(NC(=O)c2cccc(Br)c2)cc1	?	-21.2%	?	?	-15.0%[46.1 µM]	7.08µM*
COc1cc(NC(=S)Nc2ccc(Br)cc2Cl)c(OC)cc1Cl	-4.1%	-27.4%	-29.5%	28.2µM*	-8.9%	?
CCOc1cc(/C=C2\C(=O)NN(c3ccccc3)C2=O)cc([N+](=O)[O-])c1O	-11.9%	nt	-22.9%	?	?	?
O=C(Nc1ccc(Cl)cn1)C1COc2ccccc2O1 (stereo not given)	6.0%[2.34 µM]	nt	-6.6%	22.4µM*	23.8%	-8.4%
CCOC(=O)c1cc(NC(=O)Nc2ccc(Br)cc2)c(C)nc1C	17.8µM*	nt	?	4.9%	-16.1%	10.7%
CCc1c(C)sc(NC(=O)C2CCCO2)c1C#N (stereo not given)	-0.7%	28.2µM*	-2.7%	15.8µM*	7.9%[46.1 µM]	-13.2%
CSc1nc2ccc(NS(=O)(=O)c3cccc(Cl)c3Cl)cc2s1	-10.0%	15.8µM*	-4.6%	?	-6.6%[46.1 µM]	4.6%
CCn1c(-c2ccc(F)cc2)cnc1SCC(=O)N1CCCCC1C (stereo not given)	3.4%	-13.1%	-10.4%	?	-10.7%[46.1 µM]	-14.1%
COc1ccccc1C(=O)NNC(=O)c1ccc(NC(=O)C(C)C)cc1	-2.8%	nt	0.7%	9.4%	4.5%	-3.6%
Nc1ccc(C(=O)Nc2ccco2)cc1	0.8%	-8.6%	-7.0%	0.9%	-14.1%[46.1 µM]	-13.3%
Cc1ccc(-n2c(Cc3cccs3)nnc2SCC(=O)Nc2ccc(F)c(F)c2)cc1	-11.8%	-5.1%	?	?	?	1.2%
CCC1CN(C(=O)N2CCC(C(=O)O)CC2)c2cc(C)ccc2O1 (stereo not given)	-3.8%	nt	-4.3%	nt	nt	-2.5%
O=C1c2ccccc2C(=O)N1CCCc1nc2ccccc2c(=O)n1-c1cccnc1	-4.7%	-0.8%	-8.5%	-14.5%	-16.0%[46.1 µM]	-11.0%
COc1cccc(NC(=O)CSc2nccn2Cc2ccc3c(c2)OCO3)c1	-6.9%	nt	-15.1%	nt	nt	-2.9%
O=S(=O)(Nc1nc2ccccc2nc1N1CCN(c2ccccn2)CC1)c1ccc(Cl)cc1	?	-7.6%	-29.1%	11.2µM*	2.3%[46.1 µM]	?
CN(C)c1ccnc(Oc2ccc(Cl)cc2)c1C#N	-6.6%	31.6µM*	-7.7%	25.1µM*	-17.7%[46.1 µM]	0.8%
C=C(C)COc1ccc(-c2[nH]ncc2-c2ccc(Br)cc2)c(O)c1	28.2µM*	-19.1%	10µM*[quencher]	-10.9%	?	?
CN(C)c1ccc(NC(=O)Cn2cc(S(=O)(=O)Cc3cccc(Cl)c3)c3ccccc32)cc1	7.5%	nt	?	nt	nt	?
SMILES	Tau FP inhib	HPGD block	Tau fluor counter	ALDH1A1 inh	NPSR antagonist	Tau fibril ThT
CC(=O)OCC1C2CC[C@H]3C(OCc4ccc(F)cc4C(F)(F)F)OC[C@]4(C)[C@H]3C2=C(CN4C(=O)OC(C)(C)C)[C@H](C)C1COC(C)=O (stereo not given in full)	-10.5%	-1.4%	-4.2%	-8.3%	nt	-2.5%
COc1ccc(C2NC(=S)NC3=C2N2CCC3CC2)cc1 (stereo not given)	-7.8%	nt	-2.8%	nt	13.4%	-1.1%
COc1ccc(-c2nc(-c3ccccn3)nc(N3CCN(C)CC3)c2C#N)cc1	-4.2%	nt	-10.5%	14.1µM*	-27.2%	-11.8%
CC(=O)Nc1ccc(S(=O)(=O)Nc2nc3ccccc3nc2-n2ccc(=NC(=O)c3ccccc3)cc2)cc1	-1.4%[0.0958 µM]	nt	-3.2%[0.0958 µM]	nt	8.4%	nt
Cc1ccc(N2CCN(S(=O)(=O)c3ccc(F)c(C(=O)Nc4ccc(Cl)cc4Cl)c3)CC2C)cc1 (stereo not given)	-0.4%	nt	-25.1%	nt	nt	-10.0%
CC1(C)CC(=O)C(C=Nc2cccnc2)=C(O)C1	0.5%	-4.7%	-4.8%	7.94µM*	2.0%[46.1 µM]	-15.8%
CCCCN1CC(c2nc3ccccc3n2CCCCOc2ccc(C)c(C)c2)CC1=O (stereo not given)	4.9%	nt	1.6%	nt	nt	0.4%
C=CCN=c1scc(-c2ccco2)n1/N=C/c1ccc(O)c(O)c1O	?	nt	7.94µM*[quencher]	nt	-25.3%	6.31µM*
CC(C)c1ccc(OCc2nc(-c3ccccn3)no2)c(Br)c1	-2.3%	?	-29.0%	-8.7%	-10.0%[46.1 µM]	?
O/N=C\c1ccc(-c2ccccc2)o1	6.1%	14.1µM*	9.3%	1.7%	18.5%	-2.8%
CCc1ccc(N2C(=O)CN(Cc3sccc3C)C2=S)cc1	-2.4%	nt	-29.4%	-3.4%	-27.4%	-16.6%
N#Cc1nc(Cc2ccccc2)oc1NCc1ccccc1	-0.3%	14.1µM*	-13.1%	-3.0%	-4.0%[46.1 µM]	-8.0%
Cc1c(C(=O)O)c(O)cc2c1C(=O)c1c(O)c([C@H]3O[C@H](CO)[C@@H](O)[C@H](O)[C@H]3O)c(O)c(O)c1C2=O	-9.1%	17.8µM*	?	11.2µM*	nt	?
S=c1nc(-c2csc3c2CCCC3)[nH][nH]1	4.8%	nt	-8.7%	11.2µM*	8.4%	-16.2%
COc1ccccc1N1CCN(Cc2nc(-c3ccc(F)cc3)oc2C)CC1	9.5%	nt	-12.4%	0.398µM*	26.4%	?
COCCNC(=S)Nc1ccc(Cl)c(Cl)c1	-7.7%	nt	-22.3%	9.8%	-13.3%	-6.7%
